# Where a name gives a salt, the structure may show the parent alone. ± gives the standard deviation of the averaged measurements.
# Tested on: E. coli TESEC Mtb DapB
# Experiment: growth (OD600 after 10 h); higher = more growth (less inhibition)
# Conditions: arabinose induction (level): High; compound 0.1 mM; raw OD600 reference: median of DMSO wells […], cell-free background 0.041
# Experimental: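 TESEC E. coli strains in which the native enzyme is deleted and replaced by arabinose-inducible Mtb Asd, DapB, CysH or TrpD, each grown in its selective medium. Strains were screened against the Prestwick library at 0.1 mM and 1% DMSO in 384-well format at low and high arabinose induction. Growth is read as OD600 after 10 h in triplicate.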
row,Compound,growth
1,CC1Cc2ccccc2N1NC(=O)c1ccc(Cl)c(S(N)(=O)=O)c1 (stereo not given) [Indapamide],0.208 ± 0.016
2,CC1(C)O[C@@H]2C[C@H]3[C@@H]4CCC5=CC(=O)C=C[C@]5(C)[C@H]4[C@@H](O)C[C@]3(C)[C@]2(C(=O)CO)O1 [Desonide],0.181 ± 0.005
3,Cc1cc(CC(=O)O)n(C)c1C(=O)c1ccc(Cl)cc1 [Zomepirac sodium salt],0.187 ± 0.0096
4,COc1ccc(C(=O)NCc2ccc(OCCN(C)C)cc2)cc1OC [Itopride],0.228 ± 0.028
5,C[N+]1(CCCCC[N+]2(C)CCCC2)CCCC1 [Pentolinium bitartrate],0.1752 ± 0.00061
6,O=C(NCC1CCCCN1)c1cc(OCC(F)(F)F)ccc1OCC(F)(F)F (stereo not given) [Flecainide acetate],0.178 ± 0.016
7,Clc1cnccn1 [2-Chloropyrazine],0.231 ± 0.013
8,NC[C@@H]1O[C@@H](O[C@H]2[C@H](O)[C@@H](O[C@H]3O[C@H](CO)[C@@H](O)[C@H](N)[C@H]3O)[C@H](N)C[C@@H]2N)[C@@H](O)[C@H](O)[C@H]1O [Kanamycin A sulfate],0.202 ± 0.0057
9,CCOC(=O)N1CCC(=C2c3ccc(Cl)cc3CCc3cccnc32)CC1 [Loratadine],0.195 ± 0.0081
10,CN(C)c1nc(N(C)C)nc(N(C)C)n1 [Altretamine],0.217 ± 0.015
11,COc1ccc2[nH]cc(CCNC(C)=O)c2c1 [Melatonin],0.202 ± 0.026
12,Cc1ccc(-c2ncc(Cl)cc2-c2ccc(S(C)(=O)=O)cc2)cn1 [Etoricoxib],0.204 ± 0.031
13,CC(CN(C)C)C(C)(O)Cc1ccc(Cl)cc1 (stereo not given) [Clobutinol hydrochloride],0.187 ± 0.0091
14,CN(C)c1ccc(O)c2c1C[C@H]1C[C@H]3[C@H](N(C)C)C(=O)C(C(N)=O)=C(O)[C@@]3(O)C(=O)C1=C2O [Minocycline hydrochloride],0.0606 ± 0.01
15,Cc1nc(=O)c2cc(CN(C)c3ccc(C(=O)N[C@@H](CCC(=O)O)C(=O)O)s3)ccc2[nH]1 [Raltitrexed],0.188 ± 0.015
16,COc1cc2ncnc(Nc3ccc(F)c(Cl)c3)c2cc1OCCCN1CCOCC1 [Gefitinib],0.207 ± 0.012
17,C#CCN(C)CCCOc1ccc(Cl)cc1Cl [Clorgyline hydrochloride],0.158 ± 0.013
18,CC(NCCC(c1ccccc1)c1ccccc1)c1ccccc1 (stereo not given) [Fendiline hydrochloride],0.0461 ± 0.00056
19,CCN(CC)C(=O)c1ccc(O)c(OC)c1 [Ethamivan],0.196 ± 0.0081
20,Cc1cc(C2CCCCC2)n(O)c(=O)c1 [Ciclopirox ethanolamine],0.0626 ± 0.011

# Same assay, conditions: arabinose induction (level): Low; compound 0.1 mM; raw OD600 reference: median of DMSO wells 0.227, cell-free background 0.041
row,Compound,growth
1,CC1Cc2ccccc2N1NC(=O)c1ccc(Cl)c(S(N)(=O)=O)c1 (stereo not given) [Indapamide],0.216 ± 0.021
2,CC1(C)O[C@@H]2C[C@H]3[C@@H]4CCC5=CC(=O)C=C[C@]5(C)[C@H]4[C@@H](O)C[C@]3(C)[C@]2(C(=O)CO)O1 [Desonide],0.248 ± 0.034
3,Cc1cc(CC(=O)O)n(C)c1C(=O)c1ccc(Cl)cc1 [Zomepirac sodium salt],0.247 ± 0.038
4,COc1ccc(C(=O)NCc2ccc(OCCN(C)C)cc2)cc1OC [Itopride],0.268 ± 0.025
5,C[N+]1(CCCCC[N+]2(C)CCCC2)CCCC1 [Pentolinium bitartrate],0.185 ± 0.0091
6,O=C(NCC1CCCCN1)c1cc(OCC(F)(F)F)ccc1OCC(F)(F)F (stereo not given) [Flecainide acetate],0.213 ± 0.019
7,Clc1cnccn1 [2-Chloropyrazine],0.254 ± 0.025
8,NC[C@@H]1O[C@@H](O[C@H]2[C@H](O)[C@@H](O[C@H]3O[C@H](CO)[C@@H](O)[C@H](N)[C@H]3O)[C@H](N)C[C@@H]2N)[C@@H](O)[C@H](O)[C@H]1O [Kanamycin A sulfate],0.28 ± 0.056
9,CCOC(=O)N1CCC(=C2c3ccc(Cl)cc3CCc3cccnc32)CC1 [Loratadine],0.179 ± 0.0076
10,CN(C)c1nc(N(C)C)nc(N(C)C)n1 [Altretamine],0.267 ± 0.019
11,COc1ccc2[nH]cc(CCNC(C)=O)c2c1 [Melatonin],0.23 ± 0.026
12,Cc1ccc(-c2ncc(Cl)cc2-c2ccc(S(C)(=O)=O)cc2)cn1 [Etoricoxib],0.261 ± 0.029
13,CC(CN(C)C)C(C)(O)Cc1ccc(Cl)cc1 (stereo not given) [Clobutinol hydrochloride],0.222 ± 0.026
14,CN(C)c1ccc(O)c2c1C[C@H]1C[C@H]3[C@H](N(C)C)C(=O)C(C(N)=O)=C(O)[C@@]3(O)C(=O)C1=C2O [Minocycline hydrochloride],0.0519 ± 0.0019
15,Cc1nc(=O)c2cc(CN(C)c3ccc(C(=O)N[C@@H](CCC(=O)O)C(=O)O)s3)ccc2[nH]1 [Raltitrexed],0.198 ± 0.029
16,COc1cc2ncnc(Nc3ccc(F)c(Cl)c3)c2cc1OCCCN1CCOCC1 [Gefitinib],0.246 ± 0.0095
17,C#CCN(C)CCCOc1ccc(Cl)cc1Cl [Clorgyline hydrochloride],0.208 ± 0.016
18,CC(NCCC(c1ccccc1)c1ccccc1)c1ccccc1 (stereo not given) [Fendiline hydrochloride],0.0491 ± 0.0046
19,CCN(CC)C(=O)c1ccc(O)c(OC)c1 [Ethamivan],0.2251 ± 0.0019
20,Cc1cc(C2CCCCC2)n(O)c(=O)c1 [Ciclopirox ethanolamine],0.05427 ± 0.00029

# From the supplement of paper PMC9262897, “Low-cost anti-mycobacterial drug discovery using engineered E. coli” (Nature Communications, 2022)
